Source: PubChem
Sampled rows, rich in hits. Any-hit rate of the full collection: about 1.2%.
RGS16-Gao: modulators of RGS16 binding to Galphao, primary screen, biochemical, human proteins, multiplexed bead flow cytometry; bead-based flow cytometry RGS16-Galphao binding, fluorescence; actives lie on both sides; binding response (% of control), % at 10 µM; 220,000 compounds, 0.38% hits; AID 1441, 2008;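 further: Galphao activated by GDP with aluminum fluoride before binding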
RGS4-Gao reg: modulators of RGS4 binding to Galphao, primary screen, biochemical, multiplexed bead flow cytometry | 220,000 compounds, 0.33% hits | actives lie on both sides | binding response (% of control), % at 10 µM | Guanine nucleotide-binding protein G(o) subunit alpha (Homo sapiens), P09471; in the data active means binding response below about 49% or above about 150%; inactive means in between;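 further: fluorescent Galphao activated with aluminum fluoride binding bead-coupled RGS4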
Target sequence (P09471 whole entry, looked up): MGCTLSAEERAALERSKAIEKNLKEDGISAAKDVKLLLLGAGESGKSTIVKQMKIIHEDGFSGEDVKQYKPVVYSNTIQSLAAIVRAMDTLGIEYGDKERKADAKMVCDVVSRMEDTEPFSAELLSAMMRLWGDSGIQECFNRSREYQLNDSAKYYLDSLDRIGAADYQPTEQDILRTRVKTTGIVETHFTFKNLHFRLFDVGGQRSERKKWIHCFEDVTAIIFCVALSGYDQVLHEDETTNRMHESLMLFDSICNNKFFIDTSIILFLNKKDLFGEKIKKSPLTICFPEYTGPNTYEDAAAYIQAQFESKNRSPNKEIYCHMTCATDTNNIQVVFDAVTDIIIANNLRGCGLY
RGS7-Gao: RGS7-Galphao binding modulators, primary screen, biochemical, multiplexed bead flow cytometry. 220,000 compounds, 0.35% hits. actives lie on both sides. Guanine nucleotide-binding protein G(o) subunit alpha (Homo sapiens), P09471. binding response (% of control), % at 10 µM; in the data active means binding response below about 49% or above about 150%; inconclusive means no clear call, values can overlap the other calls; inactive means in between;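 further: fluorescent Galphao held in activated GDP-AlF4 state binding bead-coupled RGS7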
GSH bead fluor: compound fluorescence on glutathione beads, profiling panel, artefact control, biophysical, 488/530 nm, flow cytometry. 190,000 compounds, 0.25% hits. GSH beads flow cytometry, compound fluorescence 488/530 nm; stronger effect = higher value. fluorescence (KMESF) at 10 µM; in the data active means fluorescence above about 89;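 further: glutathione beads carrying GST-tagged Bcl family fusion proteins plus one bare bead set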
RGS8-Gao reg: RGS8-Galphao binding modulators, primary screen, biochemical, multiplexed bead flow cytometry; 220,000 compounds, 0.34% hits; actives lie on both sides; AID 1423, 2008; Guanine nucleotide-binding protein G(o) subunit alpha (Homo sapiens), P09471; response (percent of control binding), % at 10 µM; in the data active means response below about 60% or above about 140%; inactive means in between;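 further: Galphao activated as the GDP aluminium fluoride complex binding bead-coupled RGS8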
Avidin fluor: green autofluorescence of compounds with avidin beads – biophysical, 488/530 nm, flow cytometry, artefact control, profiling panel | compound fluorescence 488/530 nm; stronger effect = higher value | fluorescence (KMESF) at 10 µM | 220,000 compounds, 0.38% hits | AID 1775, 2009; in the data active means fluorescence above about 47
RGS4-Gao HTS: modulators of RGS–Galpha-o binding, primary screen, biochemical, multiplexed beads, flow cytometry, RGS4/7/8/16/19. 1,600 compounds, 99% hits. RGS4–Galpha-o binding response, % at 10 µM. multiplexed bead flow cytometry. shares compounds with RGS16-Gao. AID 1504, 2009;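 further: fluorescently labeled Galpha-o bound to GDP with aluminium fluoride binding biotinylated RGS beads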
Target sequence (P09471 whole entry, looked up): as above
Target sequence (P49798 whole entry, looked up): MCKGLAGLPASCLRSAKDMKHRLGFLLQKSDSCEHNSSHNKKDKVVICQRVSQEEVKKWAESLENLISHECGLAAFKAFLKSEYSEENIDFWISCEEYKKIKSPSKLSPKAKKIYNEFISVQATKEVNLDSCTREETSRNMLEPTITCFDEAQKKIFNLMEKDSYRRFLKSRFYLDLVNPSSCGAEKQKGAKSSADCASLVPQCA
Biotin-avidin: disruption of biotin probe capture by avidin, counter-screen for RGS protein interaction modulators, biochemical, flow cytometry, bead-based; shares compounds with RGS16-Gao; streptavidin beads, fluorescein-biotin binding; inhibition, % at 10 µM; 1,700 tested, under 10 active; AID 1783, 2009;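 active means inhibition above 50%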;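 further: median green fluorescence of gated singlet beads compared with DMSO control wells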
RGS8-Gao confirm: RGS8-Galphao binding modulators, confirmation, biochemical, multiplexed bead flow cytometry, single concentration; shares compounds with RGS16-Gao; bead-based flow cytometry RGS8-Galphao binding, fluorescence; actives lie on both sides; binding response (% of control), % at 10 µM; 1,700 compounds, 3% hits; AID 1836, 2009; in the data active means binding response below about 72% or above about 130%; inactive means in between;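 further: Galphao activated as GDP AlF4 complex before binding bead RGS8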
RGS7-Gao single: RGS7-Galphao binding modulators, confirmation, biochemical, multiplexed bead flow cytometry, single concentration; shares compounds with RGS16-Gao; bead-based flow cytometry RGS7-Galphao binding; actives lie on both sides; response (percent of control binding), % at 10 µM; 1,700 compounds, 7.8% hits; AID 1837, 2009; in the data active means response below about 75% or above about 130%; inactive means in between;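 further: fluorescent Galphao activated with GDP and aluminum fluoride binding bead-coupled RGS7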
RGS16-Gao conf: modulators of RGS16-Galphao protein binding, confirmation, biochemical, single concentration, multiplexed bead flow cytometry. 1,700 compounds, 4% hits. bead-based flow cytometry; actives lie on both sides. shares compounds with RGS16-Gao. AID 1838, 2009. response (% of control binding), % at 10 µM; in the data active means response below about 74% or above about 130%; inactive means in between;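 further: Galphao activated as the GDP aluminium fluoride complex binding bead-coupled RGS16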
RGS4-Gao single: modulators of RGS4-Galphao protein binding, confirmation, biochemical, single concentration, multiplexed bead flow cytometry; actives lie on both sides; shares compounds with RGS16-Gao; 1,700 compounds, 4% hits; AID 1840, 2009; binding response (% of control), % at 10 µM; in the data active means binding response below about 74% or above about 130%; inactive means in between
RGS19-Gao conf: regulators of RGS19-Galphao binding, confirmation, biochemical, single point, multiplexed bead flow cytometry | shares compounds with RGS16-Gao | bead-based flow cytometry RGS19-Galphao binding; actives lie on both sides | response (percent of control binding), % at 10 µM | 1,700 compounds, 5% hits | AID 1841, 2009; in the data active means response below about 50% or above about 160%; inactive means in between
Each line names hits and unclear results; the compound was inactive in the other large screens (follow-up assays come after a bar, where shown); [ ] = dose if it differs, or a comment. Unless noted, how the calls were made is not given here.

C=CCn1c(Cc2c[nH]c3ccccc23)nnc1SCC(=O)NCc1ccccc1	RGS4-Gao reg 47, RGS7-Gao 42, RGS8-Gao reg 54 | Biotin-avidin inactive | RGS8-Gao confirm inactive | RGS7-Gao single inactive | RGS16-Gao conf inactive | RGS4-Gao single inactive | RGS19-Gao conf inactive
O=C(N/N=C/c1cc([N+](=O)[O-])ccc1O)c1cc(-c2ccccc2)nc2ccccc12	RGS7-Gao 42.5 | RGS4-Gao HTS 54.2 | Biotin-avidin inactive | RGS8-Gao confirm inactive | RGS7-Gao single inactive | RGS16-Gao conf inactive | RGS4-Gao single inactive | RGS19-Gao conf inactive
CCOC(=O)C1(CC2CCCCO2)CCN(C(=O)Nc2ccc(C(=O)OC)cc2)CC1 (stereo not drawn)	none
CN(C)S(=O)(=O)c1cccc(NC(=O)COC(=O)COc2ccc(Br)cc2)c1	RGS7-Gao inconclusive (no result: GSH bead fluor)
Nc1nc(-c2c[nH]c3ccccc23)cs1	none
O=C(c1cc(-c2cccnc2)nc2ccccc12)N1CCCc2ccccc21	RGS16-Gao 13 | RGS4-Gao HTS 96 | Biotin-avidin inactive | RGS8-Gao confirm inactive | RGS7-Gao single inactive | RGS16-Gao conf inactive | RGS4-Gao single inactive | RGS19-Gao conf inactive
O=C(NC1CCCCC1)C(c1cccnc1)N(CCc1ccccc1)C(=O)Cc1cccs1 (stereo not drawn)	none
CCN(CC)C(=O)C(=O)c1cccn1-c1c(Cl)cccc1C#N	RGS7-Gao 158[activator], Avidin fluor 109 | RGS4-Gao HTS 112 | Biotin-avidin inactive | RGS8-Gao confirm inactive | RGS7-Gao single inactive | RGS16-Gao conf inactive | RGS4-Gao single inactive | RGS19-Gao conf inactive
O=C(NN=C1CCCCCC1)c1ccc(Br)o1	RGS16-Gao 326.8[activator], RGS8-Gao reg 140.8[activator] | RGS4-Gao HTS 115.2 | Biotin-avidin inactive | RGS8-Gao confirm inactive | RGS7-Gao single inactive | RGS16-Gao conf inactive | RGS4-Gao single inactive | RGS19-Gao conf inactive
CCc1nnc(NC(=O)Cc2cc(OC)c(OC)c(OC)c2)s1	none
COc1ccc(C(=O)Nc2ccc(S(=O)(=O)Nc3onc(C)c3C)cc2)c(OC)c1	none
Cc1cccc(N2CCN(Cc3cc(=O)n4ccsc4n3)CC2)c1C	none
COc1cccc(-c2nnc(NC(=O)c3ccc4ncsc4c3)o2)c1	none
S=C(Nc1ccc2nsnc2c1)N1CCCCC1	RGS16-Gao 2.5 | RGS4-Gao HTS 86
Cn1c(SCC(=O)N/N=C/C=C\c2ccccc2[N+](=O)[O-])nc2ccccc21	RGS16-Gao 23 | RGS4-Gao HTS 89 | Biotin-avidin inactive | RGS8-Gao confirm inactive | RGS7-Gao single inactive | RGS16-Gao conf inactive | RGS4-Gao single inactive | RGS19-Gao conf inactive
CCCn1c(N)c(C(=O)CSc2nc3ccccc3c(=O)n2Cc2ccccc2)c(=O)[nH]c1=O	RGS4-Gao reg 227[activator], RGS7-Gao 158[activator], Avidin fluor 64 | Biotin-avidin inactive | RGS8-Gao confirm inactive | RGS7-Gao single 65 | RGS16-Gao conf inactive | RGS4-Gao single inactive | RGS19-Gao conf 48
O=C(NCCCN1CCCC1)C1CCN(C(=O)c2cc3sccc3n2Cc2ccc(F)cc2)CC1	RGS7-Gao 181[activator], Avidin fluor 193 | RGS4-Gao HTS 134
CCOc1ccc(-n2c(-c3ccccc3)c[n+]3c2CCC3)cc1	RGS7-Gao inconclusive
COC(=O)c1ccc(NC(=O)C2CCN(C(=O)c3cc(OC)c(OC)c(OC)c3)CC2)cc1	RGS4-Gao reg 276.4[activator] (no result: RGS16-Gao, RGS8-Gao reg, Avidin fluor) | Biotin-avidin inactive | RGS8-Gao confirm inactive | RGS7-Gao single inactive | RGS16-Gao conf inactive | RGS4-Gao single inactive | RGS19-Gao conf inactive
Cc1ccccc1NC1=NCC(c2ccc([N+](=O)[O-])cc2)S1 (stereo not drawn)	none
c1ccc(-c2nc(-c3ccco3)n3ccccc23)cc1	RGS16-Gao -2.4, RGS4-Gao reg -6.6, RGS7-Gao 0.6, RGS8-Gao reg 7.9 | Biotin-avidin inactive | RGS8-Gao confirm inactive | RGS7-Gao single inactive | RGS16-Gao conf inactive | RGS4-Gao single inactive | RGS19-Gao conf inactive
CCN1C(=O)C(CC(=O)Nc2ccccc2)S/C1=N\c1ccccn1 (stereo not drawn)	none
O=C(C(Cc1ccccc1)n1cccc1)N1CCN(Cc2ccccc2)CC1 (stereo not drawn)	RGS8-Gao reg 144[activator] | RGS4-Gao HTS 113 | Biotin-avidin inactive | RGS8-Gao confirm inactive | RGS7-Gao single inactive | RGS16-Gao conf inactive | RGS4-Gao single inactive | RGS19-Gao conf inactive
O=C(N=Nc1ccc(NOC(=O)c2ccccc2Br)cc1)c1ccccc1O	RGS7-Gao inconclusive
COc1ccc(-c2n(Cc3ccccc3)c3ccccc3[n+]2Cc2ccccc2)cc1	none
